Laboratory results reported in PubChem BioAssay (NCATS).
Values joined by “and” are separate entries in the source; they are usually repeats but may differ in a detail not shown here. Equal entries are not always repeated. Results filed as inconclusive are left out. A call without a number means that no potency is given here. A structure can be active in one record and inactive in another. Active and inactive are the calls of the source. The call rests on the fitted dose curve. Residues, ends and D or L forms follow the SMILES beside them.

Assay: Cytotoxicity counterscreen for inhibitors of SARS-CoV-2 cell entry (AID 1645845); further: nearly all actives have a fitted effect of over 50% in size
Details: cell viability (SARS-CoV-2 entry assay cells); series mostly up to 57.1 µM
Procedure, shortened: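 48 h compound treatment (after 1 h preincubation), HEK293-ACE2 cells, 37 C/5% CO2; ATP luminescence endpoint; normalized to cell wells and media blanks.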

Q: With `OCc1ccc(Cl)cc1Cl` as the molecule, how does the Potency read?
A: inactive

Q: With `NC(=O)c1ncn([C@@H]2O[C@H](CO)[C@@H](O)[C@H]2O)c1O` as the molecule, how does the Potency read?
A: inactive

Q: With `Clc1cccc(C(c2ccc3nc[nH]c3c2)n2ccnc2)c1` (stereo unspecified) as the molecule, how does the Potency read?
A: inactive

Q: Which Potency does the source give for `Oc1ccc(OCc2ccccc2)cc1` here?
A: inactive

Q: With `NC(N)=NCCN1CCCCCCC1` as the molecule, how does the activity change, negative = cytotoxicity read?
A: 0.589% [at 0.702 µM] (inactive)

Q: With `Nc1nc(Cl)nc2c1ncn2[C@@H]1O[C@H](CO)[C@@H](O)[C@@H]1F` as the molecule, how does the Potency read?
A: inactive

Q: For `CC(=O)OCC[N+](C)(C)C`, which Potency is on record?
A: inactive

Q: With `Nc1ncn([C@H]2C[C@H](O)[C@@H](CO)O2)c(=O)n1` as the molecule, how does the Potency read?
A: inactive

Q: With `O=[N+]([O-])c1cncn1CCN1CCOCC1` as the molecule, how does the Potency read?
A: inactive

Q: For `O=c1[nH]c(=O)n([C@H]2O[C@H](CO)[C@@H](O)[C@@H]2O)cc1/C=C\Br`, which Potency is on record?
A: inactive

Q: Which Potency does the source give for `CCOC(=O)c1ccc(OCCN2C[C@H](O)[C@@H](O)[C@H](O)[C@H]2CO)cc1` here?
A: inactive

Q: Which Potency does the source give for `Cc1c(F)c(N2CCNC(C)C2)cc2c1c(=O)c(C(=O)O)cn2C1CC1` (stereo unspecified) here?
A: inactive

Q: Which Potency does the source give for `C[C@@H]1O[C@@H](OC[C@H]2O[C@@H](Oc3c(-c4ccc(O)c(O)c4)oc4cc(O)cc(O)c4c3=O)[C@H](O)[C@@H](O)[C@@H]2O)[C@H](O)[C@H](O)[C@H]1O` here?
A: inactive

Q: With `CCCCCCCC/C=C/C(=O)O` as the molecule, how does the Potency read?
A: inactive

Q: With `O=C(O)/C=C(\CC(=O)O)C(=O)O` as the molecule, how does the Potency read?
A: inactive

Q: For `CO[C@@]1(NC(=O)C(C(=O)O)c2ccc(O)cc2)C(=O)N2C(C(=O)O)=C(CSc3nnnn3C)CO[C@@H]21` (stereo partly specified), which Potency is on record?
A: inactive

Q: Which Potency does the source give for `CCCNC(C)C(=O)Nc1c(C)csc1C(=O)OC` (stereo unspecified) here?
A: inactive

Q: Which Potency does the source give for `Cc1nnc(NS(=O)(=O)c2ccc(N)cc2)s1` here?
A: inactive

Q: For `COc1ccc(NS(=O)(=O)c2ccc(N)cc2)nn1`, which Potency is on record?
A: inactive

Assay: Primary qHTS to identify inhibitors of SARS-CoV-2 cell entry (AID 1645846); further: nearly all actives have a fitted effect of over 45% in size; further: potency means the concentration at half of the fitted maximal effect
Details: SARS-CoV-2 pseudovirus cell entry assay, luminescence; activity change, negative = inhibition: at 57.1 µM (top of the series) unless noted; series mostly up to 57.1 µM
Procedure, shortened: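 Luminescence readout (Bright-Glo luciferase) 48 h after pseudoparticle addition. HEK293-ACE2 cells, 1500/well; compound pre-incubation 1 h; Normalized to spike PP and bald PP.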

Q: With `CCCCOC(=O)c1ccc(O)cc1` as the molecule, how does the Potency read?
A: inactive

Q: Which activity change, negative = inhibition does the source give for `C#C[C@]1(O)CC[C@H]2[C@@H]3CCc4cc(OC5CCCC5)ccc4[C@H]3CC[C@@]21C` here?
A: -15.1%

Q: With `COc1ccnc(CS(=O)c2nc3ccc(OC(F)F)cc3[nH]2)c1OC` (stereo unspecified) as the molecule, how does the Potency read?
A: inactive

Q: For `CC(CCc1ccc(O)cc1)NCCc1ccc(O)c(O)c1` (stereo unspecified), which activity change, negative = inhibition is on record?
A: -37.3%

Q: With `COC(=O)[C@H](Cc1ccccc1)NC(=O)[C@@H](N)CC(=O)O` (H-Asp-Phe-OMe) as the molecule, how does the activity change, negative = inhibition read?
A: -5.59%

Q: Which activity change, negative = inhibition does the source give for `CCCCC[C@H](O)/C=C/[C@@H]1[C@H]2C/C(=C/CCCC(=O)O)O[C@H]2C[C@H]1O` here?
A: -21%

Q: With `COC(=O)/C=C\C(=O)OC` as the molecule, how does the activity change, negative = inhibition read?
A: -18.2%

Q: With `NC(CO)(CO)CO` as the molecule, how does the Potency read?
A: inactive

Q: With `CO/N=C(/C(=O)N[C@@H]1C(=O)N2C(C(=O)OCOC(=O)C(C)(C)C)=C(C)CS[C@H]12)c1csc(N)n1` as the molecule, how does the activity change, negative = inhibition read?
A: -24.9%

Q: For `COc1c(N2C[C@@H]3CCCN[C@@H]3C2)c(F)cc2c(=O)c(C(=O)O)cn(C3CC3)c12`, which activity change, negative = inhibition is on record?
A: -24.8%

Q: For `CC(CC(C#N)(c1ccccc1)C(C)C)N(C)C` (stereo unspecified), which Potency is on record?
A: inactive

Q: With `COCCCOc1ccnc(CS(=O)c2nc3ccccc3[nH]2)c1C` (stereo unspecified) as the molecule, how does the activity change, negative = inhibition read?
A: 1.47%

Q: With `Cc1c(Nc2ncccc2C(=O)O)cccc1C(F)(F)F` as the molecule, how does the Potency read?
A: inactive

Q: With `CC(=O)Oc1cccc(O)c1` as the molecule, how does the activity change, negative = inhibition read?
A: -13.8%

Q: Which Potency does the source give for `COc1cc(C)c(Cc2cnc(N)nc2N)cc1OC` here?
A: inactive

Q: For `CC(C)C(=O)c1c(C(C)C)nn2ccccc12`, which Potency is on record?
A: inactive

Q: Which Potency does the source give for `O=C(CCOCCOCCOCCOCCC(=O)Nc1c(I)cc(I)c(C(=O)O)c1I)Nc1c(I)cc(I)c(C(=O)O)c1I` here?
A: inactive

Q: With `CC(C)(C)NC[C@H](O)COc1nsnc1N1CCOCC1` as the molecule, how does the activity change, negative = inhibition read?
A: -5.6%

Q: For `O=S(=O)(O)c1ccc(O)cc1`, which activity change, negative = inhibition is on record?
A: 2.14%

Q: Which Potency does the source give for `OCc1ccc(Cl)cc1Cl` here?
A: inactive

Q: Which Potency does the source give for `NC(=O)c1ncn([C@@H]2O[C@H](CO)[C@@H](O)[C@H]2O)c1O` here?
A: inactive

Q: With `Clc1cccc(C(c2ccc3nc[nH]c3c2)n2ccnc2)c1` (stereo unspecified) as the molecule, how does the Potency read?
A: inactive

Q: Which Potency does the source give for `Oc1ccc(OCc2ccccc2)cc1` here?
A: inactive and 3.16 µM (active)

Q: With `NC(N)=NCCN1CCCCCCC1` as the molecule, how does the outcome read?
A: inactive [at 0.702 µM]

Q: For `Nc1nc(Cl)nc2c1ncn2[C@@H]1O[C@H](CO)[C@@H](O)[C@@H]1F`, which Potency is on record?
A: 22.4 µM (active)

Q: Which activity change, negative = inhibition does the source give for `CC(=O)OCC[N+](C)(C)C` here?
A: 3.83%

Q: With `Nc1ncn([C@H]2C[C@H](O)[C@@H](CO)O2)c(=O)n1` as the molecule, how does the activity change, negative = inhibition read?
A: -12.8%

Q: With `O=[N+]([O-])c1cncn1CCN1CCOCC1` as the molecule, how does the activity change, negative = inhibition read?
A: -6.13%

Q: With `O=c1[nH]c(=O)n([C@H]2O[C@H](CO)[C@@H](O)[C@@H]2O)cc1/C=C\Br` as the molecule, how does the Potency read?
A: inactive

Q: Which activity change, negative = inhibition does the source give for `CCOC(=O)c1ccc(OCCN2C[C@H](O)[C@@H](O)[C@H](O)[C@H]2CO)cc1` here?
A: 0.637%

Q: Which activity change, negative = inhibition does the source give for `Cc1c(F)c(N2CCNC(C)C2)cc2c1c(=O)c(C(=O)O)cn2C1CC1` (stereo unspecified) here?
A: -25.6%

Q: For `C[C@@H]1O[C@@H](OC[C@H]2O[C@@H](Oc3c(-c4ccc(O)c(O)c4)oc4cc(O)cc(O)c4c3=O)[C@H](O)[C@@H](O)[C@@H]2O)[C@H](O)[C@H](O)[C@H]1O`, which Potency is on record?
A: inactive
